# Laboratory results as given in PMC5540273 (PLoS ONE, 2017).
# Test system: T1, MEK5
# T1 construct: gene MAP2K5
# 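Note: kd values determined as follow-up on hits from a single-replicate KINOMEscan panel screen.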
row,SMILES,Kd [nM]
1,COc1cc2ncn(-c3cc(OCCCc4ccccc4)c(C(N)=O)s3)c2cc1OC [GSK205189],280
2,Nc1nccc2scc(-c3ccc4c(c3)CCN4C(=O)Cc3ccccc3)c12 [GSK2576924],530
3,COc1cc2ncn(-c3cc(OCc4ccncc4)c(C(N)=O)s3)c2cc1OC [GSK336313],670
4,COc1cc2nccc(Nc3cccc(Oc4ccccc4)c3)c2cc1OC.Cl [GW284543],11
5,COc1cc2nccc(Nc3ccc(OCc4ccc(NC(C)=O)cc4)cc3)c2cc1OC.Cl [GW440135],52
6,COc1cccc(-n2cnc3c(N)ncnc32)c1 [SKF-97416],1300
7,Nc1n[nH]c2ncc(-c3ccccc3)cc12 [SB-517081],660
8,COc1cc2ncn(-c3cc(OCc4ccncc4Br)c(C(N)=O)s3)c2cc1OC [GW854278],78
9,COc1cc2ncn(-c3cc(OCc4ccc(S(C)(=O)=O)cc4)c(C(N)=O)s3)c2cc1OC [GW869979],470
10,Cc1ccc(Oc2ccc(Nc3ncnc4cc[nH]c34)cc2C)cn1,9
11,COc1cc(Nc2nccc(N3CCC(NC(=O)C4COc5ccccc5O4)C3)n2)cc(OC)c1OC (centres unmarked) [GSK1379761],180

# Test system: MYLK2
row,SMILES,Kd [nM]
1,O=C(Nc1n[nH]c2cc(-c3ccccc3F)ccc12)C1CC1 [SB-733371],110
2,O=C(Nc1n[nH]c2nc(-c3ccccc3)c(Cl)cc12)C1CC1 [SB-734909],150
3,O=C(Nc1n[nH]c2nc(-c3ccccc3)c(Br)cc12)C1CC1 [SB-708998],60
